Where “and” joins values, the source holds several entries; their conditions need not be identical. Equal entries are not always repeated. The panel holds about 83,000 compounds, 20% with a hit somewhere; the sample as a whole holds those more often.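 Plates (96-well) were seeded with cells, treated with compound at one concentration, and incubated for 48 hours before percent growth was determined.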 Calls of active or inactive are those of the source.
System: NCI-H522 lung
Experiment: NCI-60 one-dose screen, 48 h (100 = growth as untreated, 0 = no growth, -100 = all killed)
Conditions: 10 µM unless noted
Description: Growth inhibition of the NCI-H522 human Non-Small Cell Lung tumor cell line is measured as a screen for anti-cancer activity. Cells are grown in 96 well plates and exposed to the test compound for 48 hours. Compounds are tested at a single concentration, which is 10^-5 M for most compounds. The reported endpoint is percent growth (GI% or GIPRCNT), where numbers from 0 - 100% represent growth inhibition, and numbers from -100% - 0 represent cell death. For example, a value of 40 represents 60% growth inhibition. A value of 0 means no net growth occurred over the course of the experiment. A value of -40 indicates 40% of cells at the beginning of the experiment died by the end of the experiment. A value of -100 means all cells are dead at the end of the experiment.
NCI-60 Human Tumor Cell Lines Screen was performed using the standard one-dose NCI protocol, which is described in more detail at https://dtp.cancer.gov/discovery_development/nci-60/default.htm.
Compounds with GIPRCNT values below 10 were considered active. Activity score was based on GIPRCNT using the following formula: […]
Score is 0 for GIPRCNT values of 100 or above, 50 for GIPRCNT values of 0, and 100 for GIPRCNT values of -100.

Compound	growth
NC(=O)Cc1nc(O)cc(=O)[nH]1	77% (inactive)
CCCCC/C(C)=N\NC(N)=S	89.3% (inactive)
Cc1ccc(C(=O)c2ccc(C)cc2)cc1	89.3% (inactive) and 93.6% (inactive)
COc1ccc(CCN=Cc2ccc(Cl)cc2)cc1OC	94.8% (inactive)
OCCS	102% (inactive)
O=[N+]([O-])c1ccc(N/N=C/C2CCCCCC2)c([N+](=O)[O-])c1	78.5% (inactive)
O=C(O)c1cccc(Br)c1	103% (inactive) and 85.5% (inactive)
Nc1nc(N)c2cc(S(=O)(=O)c3ccccc3)ccc2n1	46.2% (inactive) and 68.9% (inactive)
Cc1nc2c(=O)[nH]c(=S)[nH]c2[nH]c1=O	105% (inactive) and 100% (inactive)
O=[N+]([O-])c1cccc2ccc(N/N=C/c3ccccc3O)nc12	78.6% (inactive) and 89.2% (inactive)
Cc1onc(-c2c(F)cccc2Cl)c1-c1ncc(-c2ccc(Cl)cc2)o1	35.1% (inactive)
O=c1[nH]c(=O)c2[nH]c(=O)[nH]c2[nH]1	112% (inactive)
COc1ccc(CCn2cnn3c(=O)c4ccccc4nc3c2=O)cc1OC	112% (inactive) and 97.6% (inactive)
ON=C(C1CCCCC1)C1CCCCC1	107% (inactive)
C(=N\OCCc1ccccc1)/c1ccccn1	112% (inactive) and 102% (inactive)
OCc1cccc(F)c1	67.8% (inactive)
CCOC(C)=N	87.3% (inactive)
Cc1c(Cl)cc(Cl)c(N)c1Cl	97.4% (inactive)
CCOC(=O)NC(N)=O	89.4% (inactive) and 103% (inactive)
Nc1c(S(=O)(=O)O)cc(Br)c2c1C(=O)c1ccccc1C2=O	83% (inactive)

Compound	growth
N#Cc1c[nH]n2ccnc12	87.8% (inactive)
CN1C2C=CC(=O)C1C1C(=O)N(c3ccccc3)C(=O)C12 (stereo not given)	-8.8% (active)
N#Cc1ccc(/C=C/C(=O)c2ccccc2)cc1	83.1% (inactive)
CCNC1=CC(=O)c2ncccc2C1=O	-46.3% (active)
C/C(=C\c1ccccc1)C(O)C(=O)c1nc2ccc([N+](=O)[O-])cc2[nH]c1=O (stereo not given)	48.1% (inactive)
O=C(c1ccncc1)c1c(Cc2ccccc2)ccc2ccccc12	27.8% (inactive)
O=C1C=CC(n2cc(F)c(=O)[nH]c2=O)O1 (stereo not given)	76.2% (inactive)
CCOC(=O)C1=C(C)NC(C)=C(C(=O)OCC)C1	104% (inactive) and 106% (inactive)
CC(=O)Oc1ccc(C2(c3ccc(OC(C)=O)cc3)C(=O)Nc3ccccc32)cc1	95.7% (inactive) and 83.2% (inactive)
Nc1ccc2ccc(NS(=O)(=O)N3CCCCC3)cc2c1	47.5% (inactive)
Cc1cc(Cl)nc(Nc2ccccc2)n1	91% (inactive)
O=c1ccn2c(n1)OC1CC2OC1COC(c1ccccc1)(c1ccccc1)c1ccccc1 (stereo not given)	60.7% [100 µM] (inactive)
CCOc1ccc(/C=C\C(=O)O)cc1	115% (inactive)
Nc1c(Cl)cc2c(c1Br)C(=O)c1ccccc1C2=O	91.7% (inactive)
Cc1c(Cl)c(C)c(Cc2c(C)c(Cl)c(C)c(Cl)c2O)c(O)c1Cl	7.1% (active)
Nc1ccc(Cl)c(S(=O)(=O)O)c1	99.1% (inactive)
CC(=O)c1cc2ccccc2o1	84.1% (inactive)
CC(O)CCNC(c1ccccc1)C(O)c1ccccc1 (stereo not given)	89.8% (inactive)
O=C(O)c1ccc2c3ccc(C(=O)O)c4c(C(=O)O)ccc(c5ccc(C(=O)O)c1c25)c43	95.3% (inactive)
CC(=O)Nc1cscc1NC(C)=O	91.3% (inactive)
